Usually inhibition stands for the change of the read-out against control, counted positive when it falls.

For eight compounds, inhibition results are on record in ChEMBL document CHEMBL1961873, “Compounds: GSK PKIS; Assays: Nanosyn kinase panel” (2012).

Assay [1] deals with T1, Serine/threonine-protein kinase D2 (Homo sapiens) (UniProt Q9BZL6).
T1 sequence (whole entry): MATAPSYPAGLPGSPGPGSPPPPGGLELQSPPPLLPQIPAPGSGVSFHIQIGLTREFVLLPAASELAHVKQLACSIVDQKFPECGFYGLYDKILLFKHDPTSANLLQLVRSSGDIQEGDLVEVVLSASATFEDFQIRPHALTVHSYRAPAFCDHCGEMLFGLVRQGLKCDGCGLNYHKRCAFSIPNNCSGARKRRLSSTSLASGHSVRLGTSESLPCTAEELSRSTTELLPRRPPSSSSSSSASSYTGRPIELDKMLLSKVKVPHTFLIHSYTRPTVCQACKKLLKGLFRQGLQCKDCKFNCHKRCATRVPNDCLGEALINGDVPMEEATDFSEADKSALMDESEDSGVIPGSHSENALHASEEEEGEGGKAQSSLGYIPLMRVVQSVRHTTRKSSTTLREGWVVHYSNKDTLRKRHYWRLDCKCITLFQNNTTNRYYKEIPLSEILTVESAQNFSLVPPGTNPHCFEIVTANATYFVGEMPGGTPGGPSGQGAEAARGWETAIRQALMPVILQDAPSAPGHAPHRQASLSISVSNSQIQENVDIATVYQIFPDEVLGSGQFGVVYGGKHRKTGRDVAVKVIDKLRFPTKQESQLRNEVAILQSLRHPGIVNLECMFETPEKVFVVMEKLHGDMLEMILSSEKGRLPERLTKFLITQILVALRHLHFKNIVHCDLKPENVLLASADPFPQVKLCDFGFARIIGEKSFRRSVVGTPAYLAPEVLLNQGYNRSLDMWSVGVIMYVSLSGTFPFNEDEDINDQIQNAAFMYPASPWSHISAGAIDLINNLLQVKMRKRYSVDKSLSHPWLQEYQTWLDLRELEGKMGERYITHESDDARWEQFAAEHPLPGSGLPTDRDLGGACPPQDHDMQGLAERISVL
The settings on record: at 1 µM.

In assay [2] the target is T2, Serine/threonine-protein kinase D3 (Homo sapiens) (UniProt O94806).
T2 sequence (whole entry): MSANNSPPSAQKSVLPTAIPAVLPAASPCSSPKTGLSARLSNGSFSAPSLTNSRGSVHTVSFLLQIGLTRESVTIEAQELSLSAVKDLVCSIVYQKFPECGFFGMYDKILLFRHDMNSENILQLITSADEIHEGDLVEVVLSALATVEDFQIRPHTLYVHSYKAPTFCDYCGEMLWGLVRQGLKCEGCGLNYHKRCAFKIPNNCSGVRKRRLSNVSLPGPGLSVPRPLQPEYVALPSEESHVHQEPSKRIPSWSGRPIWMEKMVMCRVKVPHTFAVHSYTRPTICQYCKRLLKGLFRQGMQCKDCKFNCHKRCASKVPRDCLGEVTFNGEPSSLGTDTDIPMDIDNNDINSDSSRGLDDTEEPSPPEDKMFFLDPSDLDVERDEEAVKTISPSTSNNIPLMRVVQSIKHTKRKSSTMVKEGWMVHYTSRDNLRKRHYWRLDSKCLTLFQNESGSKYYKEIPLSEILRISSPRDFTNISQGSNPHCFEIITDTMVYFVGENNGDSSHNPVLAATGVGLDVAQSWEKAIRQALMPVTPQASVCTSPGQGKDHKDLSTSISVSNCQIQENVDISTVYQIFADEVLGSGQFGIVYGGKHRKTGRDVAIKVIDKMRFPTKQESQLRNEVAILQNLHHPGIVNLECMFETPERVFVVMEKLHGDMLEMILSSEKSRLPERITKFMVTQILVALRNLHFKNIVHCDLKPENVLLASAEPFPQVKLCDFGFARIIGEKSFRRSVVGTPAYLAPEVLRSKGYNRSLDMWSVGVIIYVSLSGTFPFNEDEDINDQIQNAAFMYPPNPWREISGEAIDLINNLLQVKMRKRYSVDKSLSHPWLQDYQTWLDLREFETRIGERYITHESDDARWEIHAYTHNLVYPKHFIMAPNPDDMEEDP
The settings on record: at 0.1 µM.

Assay [3] has as its target T2, Serine/threonine-protein kinase D3 (Homo sapiens). The settings on record: at 1 µM.
Assay [4] addresses T3, cGMP-dependent protein kinase 1 (Homo sapiens) (UniProt Q13976).
T3 sequence (whole entry): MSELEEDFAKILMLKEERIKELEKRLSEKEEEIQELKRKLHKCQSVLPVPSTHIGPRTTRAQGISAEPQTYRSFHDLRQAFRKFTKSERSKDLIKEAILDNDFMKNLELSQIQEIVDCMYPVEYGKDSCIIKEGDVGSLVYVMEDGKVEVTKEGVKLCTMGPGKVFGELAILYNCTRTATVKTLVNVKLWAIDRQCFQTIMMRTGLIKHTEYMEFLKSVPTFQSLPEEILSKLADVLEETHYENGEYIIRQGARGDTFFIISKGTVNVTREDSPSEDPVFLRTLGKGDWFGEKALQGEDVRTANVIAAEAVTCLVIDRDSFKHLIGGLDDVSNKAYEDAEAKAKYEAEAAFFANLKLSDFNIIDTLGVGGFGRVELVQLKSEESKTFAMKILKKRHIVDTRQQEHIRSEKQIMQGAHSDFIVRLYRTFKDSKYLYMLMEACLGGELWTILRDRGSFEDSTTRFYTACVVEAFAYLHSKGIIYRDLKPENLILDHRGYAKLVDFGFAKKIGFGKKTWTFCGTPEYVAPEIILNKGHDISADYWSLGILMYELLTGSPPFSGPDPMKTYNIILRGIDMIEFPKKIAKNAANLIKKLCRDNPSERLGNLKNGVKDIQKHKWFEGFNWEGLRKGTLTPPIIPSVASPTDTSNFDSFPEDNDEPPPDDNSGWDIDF
The settings on record: at 0.1 µM.

Assay [5] deals with T3, cGMP-dependent protein kinase 1 (Homo sapiens). The conditions noted are these: at 1 µM.
The target in assay [6] is T4, cGMP-dependent protein kinase 2 (Homo sapiens) (UniProt Q13237).
T4 sequence (whole entry): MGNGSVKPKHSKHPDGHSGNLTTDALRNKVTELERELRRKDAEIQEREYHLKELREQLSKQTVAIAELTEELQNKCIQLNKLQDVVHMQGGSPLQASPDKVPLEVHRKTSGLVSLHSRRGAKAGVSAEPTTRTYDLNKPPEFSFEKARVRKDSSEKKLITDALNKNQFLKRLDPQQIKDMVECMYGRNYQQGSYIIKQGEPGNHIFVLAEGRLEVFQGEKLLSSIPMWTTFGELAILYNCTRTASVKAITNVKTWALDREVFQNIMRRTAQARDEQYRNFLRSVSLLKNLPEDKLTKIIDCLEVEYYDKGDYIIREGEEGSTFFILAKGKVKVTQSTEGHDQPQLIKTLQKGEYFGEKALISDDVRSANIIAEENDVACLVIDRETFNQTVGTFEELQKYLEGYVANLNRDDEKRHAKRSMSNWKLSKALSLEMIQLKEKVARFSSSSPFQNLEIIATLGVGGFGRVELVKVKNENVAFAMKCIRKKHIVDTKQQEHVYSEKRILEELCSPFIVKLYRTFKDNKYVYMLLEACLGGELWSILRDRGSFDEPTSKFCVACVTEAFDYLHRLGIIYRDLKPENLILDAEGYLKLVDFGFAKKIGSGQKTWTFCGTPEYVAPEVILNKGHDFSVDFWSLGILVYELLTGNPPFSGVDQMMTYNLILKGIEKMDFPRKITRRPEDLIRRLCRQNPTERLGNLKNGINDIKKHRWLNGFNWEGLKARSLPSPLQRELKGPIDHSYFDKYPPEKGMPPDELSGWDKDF
The settings on record: at 0.1 µM.

Assay [7] has as its target T4, cGMP-dependent protein kinase 2 (Homo sapiens). The conditions noted are these: at 1 µM.
Assay [8] concerns the target T5, cAMP-dependent protein kinase catalytic subunit PRKX (Homo sapiens) (UniProt P51817).
T5 sequence (whole entry): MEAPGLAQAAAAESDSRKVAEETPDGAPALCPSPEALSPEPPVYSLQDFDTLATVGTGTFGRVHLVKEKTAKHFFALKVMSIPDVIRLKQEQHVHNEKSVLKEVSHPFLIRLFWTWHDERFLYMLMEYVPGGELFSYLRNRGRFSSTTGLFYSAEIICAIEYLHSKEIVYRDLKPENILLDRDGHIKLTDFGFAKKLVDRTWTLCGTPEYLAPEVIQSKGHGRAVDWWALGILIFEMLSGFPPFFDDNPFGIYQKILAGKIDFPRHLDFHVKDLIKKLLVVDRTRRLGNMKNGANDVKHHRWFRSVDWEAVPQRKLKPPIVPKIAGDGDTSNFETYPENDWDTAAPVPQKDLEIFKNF
The conditions noted are these: at 0.1 µM.

In assay [9] the target is T5, cAMP-dependent protein kinase catalytic subunit PRKX (Homo sapiens). The settings on record: at 1 µM.
The target in assay [10] is Rho-associated protein kinase 1 (Homo sapiens) (UniProt Q13464). The settings on record: at 0.1 µM.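 Note: values are mean percent inhibition of ROCK1.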

Molecules are shown by their SMILES.

Chain of Rho-associated protein kinase 1 (Homo sapiens) (Q13464 2-1354 limits assumed): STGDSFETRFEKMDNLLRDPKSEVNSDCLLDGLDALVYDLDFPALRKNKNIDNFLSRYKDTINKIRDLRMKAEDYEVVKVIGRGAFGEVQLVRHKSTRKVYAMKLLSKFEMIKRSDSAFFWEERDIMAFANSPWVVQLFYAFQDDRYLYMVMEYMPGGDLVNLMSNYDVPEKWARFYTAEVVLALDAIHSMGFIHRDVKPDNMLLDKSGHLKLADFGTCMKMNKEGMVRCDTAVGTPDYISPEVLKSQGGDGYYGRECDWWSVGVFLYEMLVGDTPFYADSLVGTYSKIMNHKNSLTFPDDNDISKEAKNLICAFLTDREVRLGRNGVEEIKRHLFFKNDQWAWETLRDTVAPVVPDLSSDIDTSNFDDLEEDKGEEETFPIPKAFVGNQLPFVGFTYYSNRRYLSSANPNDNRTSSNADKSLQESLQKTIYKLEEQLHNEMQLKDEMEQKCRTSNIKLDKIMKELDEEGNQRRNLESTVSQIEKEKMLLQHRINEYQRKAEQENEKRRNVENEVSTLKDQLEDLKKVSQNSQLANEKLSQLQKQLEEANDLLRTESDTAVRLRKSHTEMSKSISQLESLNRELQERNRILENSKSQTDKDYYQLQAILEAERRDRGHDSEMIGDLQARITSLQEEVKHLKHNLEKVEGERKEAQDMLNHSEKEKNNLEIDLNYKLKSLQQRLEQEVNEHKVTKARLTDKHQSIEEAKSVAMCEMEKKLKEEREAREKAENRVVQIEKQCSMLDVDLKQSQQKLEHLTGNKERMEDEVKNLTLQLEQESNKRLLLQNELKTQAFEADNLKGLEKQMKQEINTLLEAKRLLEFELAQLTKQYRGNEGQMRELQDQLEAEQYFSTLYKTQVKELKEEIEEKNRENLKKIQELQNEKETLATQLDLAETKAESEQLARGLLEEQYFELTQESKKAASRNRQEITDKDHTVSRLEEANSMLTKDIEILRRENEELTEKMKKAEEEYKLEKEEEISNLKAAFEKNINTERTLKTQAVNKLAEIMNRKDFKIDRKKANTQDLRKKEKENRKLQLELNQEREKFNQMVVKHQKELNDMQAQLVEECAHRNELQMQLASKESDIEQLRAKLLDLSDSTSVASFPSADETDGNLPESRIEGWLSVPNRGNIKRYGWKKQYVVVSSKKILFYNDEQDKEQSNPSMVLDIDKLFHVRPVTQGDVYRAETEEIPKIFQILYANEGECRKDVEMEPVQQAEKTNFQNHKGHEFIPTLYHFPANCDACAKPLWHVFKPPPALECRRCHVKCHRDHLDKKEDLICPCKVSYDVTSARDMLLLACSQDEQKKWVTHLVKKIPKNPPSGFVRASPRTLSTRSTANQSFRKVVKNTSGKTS

`CCc1nn2ncccc2c1-c1ccnc(NC2CC2)n1`: the inhibition in assay [1] stood at 3.14%; in assay [2], 1.73%; in [3], 2.57%; in [4], 1.92%; in [5], 3.59%; in [6] it was 0.96%. The inhibition in [7] is 3.27%; in assay [8], 1.66%; in [9], 0.72%; in assay [10] it was 0.66%.
As for `CS(=O)(=O)CCNCc1ccc(-c2ccc3ncnc(Nc4ccc(OCc5ccccc5)c(C(F)(F)F)c4)c3c2)o1`, the inhibition in [1] was 2.47%; in assay [2], 4.3%; in assay [3], 4.39%; in [4] it was 2.93%; in assay [5], 0.85%; in assay [6], 1.82%. Besides, the inhibition is 0.3% in assay [7], 2.36% in assay [8], 2.08% in assay [9] and 10.3% in assay [10].
With `CC1=C(C(=O)Nc2cc(Cl)c3[nH]ncc3c2)C(c2ccc(C(F)(F)F)cc2)CC(=O)N1` (stereo not given), the inhibition in [1] turned out to be 7.46%; in [2], 4.09%; in [3], 7.2%; in [4] it was 27.6%; in [5] it was 67.9%; in [6], 16.9%. Moreover, the inhibition in [7] was 59.7%; in [8], 44.8%; in assay [9], 79.7%; in assay [10] it was 70.7%.
`COc1ccc2[nH]c3c4[nH]c5ccc(OC)cc5c4c4c(c3c2c1)C(=O)NC4=O`: the inhibition amounted to 45.9% in assay [1]; 5.31% in assay [2]; 14.4% in [3]; 6.13% in assay [4]; 35% in assay [5]; 69.5% in [6]. Moreover, the inhibition came to 72.5% in assay [7], 9.07% in assay [8], 46% in assay [9] and 1.15% in assay [10].
As to `Cc1ccc(O)cc1Nc1ccnc2cc(-c3ccccn3)ccc12`, the inhibition in assay [1] stood at 34.9%; in assay [2], 5.74%; in assay [3] it was 18.9%; in [4], 3.58%; in assay [5], 1.99%; in [6] it was 1.7%. Further, the inhibition in assay [7] is 3.8%; in assay [8], 1.87%; in assay [9] it was -2.49%; in assay [10], 0.91%.
On to `NS(=O)(=O)c1ccc(N/N=C2\C(=O)Nc3ccc4ncccc4c32)cc1`, for which the inhibition in assay [1] was 55.7%; in [2], 8.6%; in assay [3], 51.4%; in assay [4], 4.46%; in assay [5], 22.6%; in assay [6], 9.97%. Also, the inhibition was 46.1% in assay [7], -0.15% in assay [8], 2.43% in assay [9] and 7.13% in [10].
As to `Nc1nc(-c2cccc(Cl)c2)c(-c2ccc3ncccc3n2)s1`, the inhibition in [1] is 40.1%; in [2] it was 7.77%; in assay [3], 33.1%; in [4], 2.8%; in assay [5] it was 5.63%; in assay [6] it was 1.78%. Moreover, the inhibition in [7] is 4.96%; in [8], 3.46%; in assay [9], 5.88%; in assay [10], 1.58%.
Consider `O=S(=O)(CCNCc1ccc(-c2ccc3ncnc(Nc4ccc(OCc5cccc(F)c5)c(Cl)c4)c3c2)o1)c1ccccc1`, for which the inhibition in [1] was 4.53%; in assay [2] it was 5.12%; in [3], 5.2%; in assay [4] it was 4.89%; in assay [5], 3.93%; in assay [6] it was 3.34%. Besides, the inhibition in [7] was 3.34%; in [8] it was 2.74%; in [9], 2.77%; in assay [10] it was 2.37%.
